Results on 11 sequences are retold here after the supplement of paper PMC6555819.

Assay in all cases: PBM binding z-score (relative to random genomic background probes); higher = stronger binding; sequences stand for … in GC…GCGATTGACAGCGTAGAATGAAGG
Assay [1] deals with FXR:RXRa (NR concentration 270 nM, RXRa partner concentration 90 nM). The method, boiled down:
(§1)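 Regression normalization was applied to scanned fluorescence from custom Agilent 4×180K protein-binding microarrays. Before scanning, arrays were incubated 1 h with ligand-free nuclear receptor dimers, and binding was detected with antibodies against each partner (one per run). Binding z-scores use the random background probes as reference.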

The test system of assay [2] is LXRa:RXRa (NR concentration 270 nM, RXRa partner concentration 90 nM). The method, boiled down:
as §1

The subject of assay [3] is LXRa homodimer (NR concentration 270 nM). In outline:
as §1

The subject of assay [4] is LXRb:RXRa (NR concentration 270 nM, RXRa partner concentration 90 nM). The method, boiled down: as §1
In assay [5] the test system is LXRb homodimer (NR concentration 270 nM). The method, boiled down: as §1
The test system of assay [6] is PPARa:RXRa (NR concentration 270 nM, RXRa partner concentration 90 nM). In outline: as §1
Assay [7] deals with PPARg:RXRa (NR concentration 180 nM, RXRa partner concentration 90 nM). The method, boiled down: as §1
For assay [8], the system named is PPARg:RXRa 270nM:90nM, anti-RXR (NR concentration 270 nM, RXRa partner concentration 90 nM). In outline:
as §1

Assay [9] has as its system PPARg:RXRa 30nM:10nM, anti-RXR (NR concentration 30 nM, RXRa partner concentration 10 nM). In outline:
as §1

For assay [10], the system named is PPARg:RXRa 90nM:30nM, anti-RXR (NR concentration 90 nM, RXRa partner concentration 30 nM). The method, boiled down:
as §1

Turning to ACTCGGAGGACAAAGGGCAGAGCTACGCCAGTGA, the PBM binding z-score in assay [1] was 0.0109; in assay [2], 0.0817; in assay [3] it was -0.605; in assay [4], -0.115; in assay [5], -0.71; in assay [6], 1.88. For the same sequence, the PBM binding z-score in assay [7] turned out to be 3.1; in assay [8], 4.39; in [9], 2.2; in [10], 4.28.

Turning to TCTATTAGTTGAAGGGCAACGGACGAGTCCGTTT, the PBM binding z-score in assay [1] is 0.568; in assay [2], 0.993; in assay [3], 0.2; in [4] it was 1.07; in [5], 0.679; in assay [6], 1.06. In addition, the PBM binding z-score in assay [7] stood at 0.0889; in assay [8], 2.19; in assay [9] it was 3.6; in assay [10], 2.89.

With TCGAGTAGCTTACCAATGGGGCATTCAGCTTTCT, the PBM binding z-score in assay [1] is -0.38; in assay [2] it was -0.514; in assay [3], -0.884; in [4], 0.00146; in [5], -1.08; in assay [6] it was -0.152. Also, the PBM binding z-score was -0.423 in [7], -0.0428 in assay [8], 0.616 in assay [9] and 0.411 in assay [10].

With CCGACTCGGGCAAAGGTTACCATACTCAGTACGA, the PBM binding z-score in [1] was 1.22; in assay [2], 1.83; in [3] it was -0.0865; in assay [4] it was 1.94; in assay [5] it was -0.792; in assay [6], 4.45. Moreover, the PBM binding z-score was determined as 8.25 in assay [7], 8.33 in assay [8], 7.28 in [9] and 9.75 in assay [10].

Regarding GCGACTTGGGCATCAGCAGGTTACCATAACTTAA, the PBM binding z-score in assay [1] is -0.439; in [2] it was -0.445; in [3], -0.567; in assay [4], -0.214; in assay [5], -0.905; in [6], -0.0723. Moreover, the PBM binding z-score in assay [7] was 0.0729; in assay [8], -0.529; in [9] it was -0.585; in assay [10] it was -0.893.

Take TAGCCTAGGTCATTCAGGAGCCAGTATAGAAAGC: the PBM binding z-score was 4.36 in assay [1]; 3.63 in [2]; 0.522 in assay [3]; 2.42 in assay [4]; 0.687 in [5]; 3.57 in [6]. Also, the PBM binding z-score in assay [7] was determined as 1.84; in [8], 2.24; in assay [9], 0.638; in [10], 1.63.

With AGAACGAGGGCAAGCTGAGTTGATAGCAGAGTAG, the PBM binding z-score in [1] is 0.521; in [2], 0.295; in [3], -0.476; in [4], 0.14; in [5] it was -0.878; in [6], 1.4. Also, the PBM binding z-score in [7] was found to be 1.32; in assay [8], 1.19; in [9], 0.0687; in [10] it was 0.484.

GCAGACAGGTGAGACGCAGGTAACTCAGGGTGGC: the PBM binding z-score in assay [1] is -0.153; in assay [2], -0.129; in assay [3] it was -0.774; in assay [4], -0.355; in [5], -1.18; in [6], 0.164. Moreover, the PBM binding z-score is 0.374 in assay [7], -0.0915 in [8], -0.758 in assay [9] and -0.532 in [10].

With GCATATAGGTAATACAAGGTGAAGGTCCGATTGT, the PBM binding z-score was 0.87 in assay [1]; 1.46 in assay [2]; 0.0259 in assay [3]; 0.247 in assay [4]; -0.268 in [5]; 1.09 in assay [6]. For the same sequence, the PBM binding z-score in assay [7] is 1.25; in assay [8], 1.12; in assay [9] it was 0.453; in assay [10], 0.748.

For the sequence TTACCAAGGTGAAGGTCGTAGATCCCTCTGTAGA, the PBM binding z-score is 0.719 in assay [1]; 0.647 in assay [2]; -0.474 in assay [3]; 0.573 in [4]; -0.742 in [5]; 2.43 in assay [6]. For the same sequence, the PBM binding z-score in [7] came out at 3.49; in [8], 3.86; in assay [9], 2.16; in assay [10], 3.43.

As to TCTGCTAGGTCGGTTGGTCAGCTAACGAGCTGCC, the PBM binding z-score in [1] is -1.29; in assay [2], -0.709; in [3], -0.834; in assay [4], -0.284; in assay [5], 0.368; in assay [6] it was 0.029. Also, the PBM binding z-score was -1.04 in [7], 0.448 in assay [8], 0.962 in assay [9] and 0.78 in assay [10].
